Screening results deposited in PubChem by several laboratories.
GRK2 inh – inhibitors of human GRK2 displacing RNA aptamer; P25098; bead flow cytometry, FAM-aptamer displacement from GRK2; inhibition of aptamer binding, % at 10 µM; 330,000 tested, 0.59% active;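 active means inhibition of aptamer binding above 40%, roughly 3 SD of noise, on plates passing a quality check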;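 further: median bead fluorescence of bound FAM aptamer so fluorescent compounds give negative values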
Target sequence (P25098 whole entry, looked up): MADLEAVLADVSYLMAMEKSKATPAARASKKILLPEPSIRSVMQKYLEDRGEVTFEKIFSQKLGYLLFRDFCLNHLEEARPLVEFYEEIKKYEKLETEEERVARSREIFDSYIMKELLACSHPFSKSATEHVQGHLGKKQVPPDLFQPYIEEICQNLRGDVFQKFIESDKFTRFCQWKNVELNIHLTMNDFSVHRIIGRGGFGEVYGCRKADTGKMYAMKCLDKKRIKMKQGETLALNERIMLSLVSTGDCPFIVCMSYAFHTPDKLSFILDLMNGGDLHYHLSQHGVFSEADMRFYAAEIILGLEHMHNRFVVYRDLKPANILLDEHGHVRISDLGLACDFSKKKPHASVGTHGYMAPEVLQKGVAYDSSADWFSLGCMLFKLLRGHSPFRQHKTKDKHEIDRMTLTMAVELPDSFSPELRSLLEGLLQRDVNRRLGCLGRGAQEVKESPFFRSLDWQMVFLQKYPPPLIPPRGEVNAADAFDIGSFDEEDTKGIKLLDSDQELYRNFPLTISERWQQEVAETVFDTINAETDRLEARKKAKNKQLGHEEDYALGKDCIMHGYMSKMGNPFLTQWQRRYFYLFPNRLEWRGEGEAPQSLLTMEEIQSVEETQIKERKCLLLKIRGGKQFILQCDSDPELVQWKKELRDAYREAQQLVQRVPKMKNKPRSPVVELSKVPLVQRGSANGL
ANO1 activ – activates or potentiates the mouse TMEM16A chloride channel; 340,000 tested, 0.3% active; B-score at 10 µM; AID 623877; HEK293 TMEM16A/YFP-H148Q/I152L, iodide quench fluorescence; stronger effect = lower value; Q8BHY3;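 active means fluorescence-ratio B-score plate-corrected deviation score at least 3 library SD below zero, with starting fluorescence score within 5 deviations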;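 further: channel opened by trigger with iodide after compound preincubation; score built on the fluorescence ratio of max minus min over baseline; more negative score means more quench and so TMEM16A activation or potentiation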
TLR9-MyD88 block – inhibitors of human TLR9-MyD88 binding. Q9NR96+Q99836. CHO BLA complementation TLR9-MyD88, CCF4 FRET ratio. inhibition, % at 4.98 µM. 340,000 tested, 0.21% active;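 active means inhibition above the mean over all tested compounds plus 3 SD, cut at about 21% in these data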;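 further: 0% = DMSO only wells and 100% = clavulanate BLA inhibitor control wells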
TMEM16A inh – inhibitors of mouse TMEM16A calcium-activated chloride channel; Q8BHY3; HEK293 TMEM16A/YFP iodide influx fluorescence, ionomycin; normalized B-score (activity score, 25-100; higher = stronger inhibition) at 10 µM; 310,000 tested, 1.2% active; AID 588511;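 active means ratio plate-corrected score three or more library SD toward inhibition, starting fluorescence score within five deviations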;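 further: score derived from kinetic fluorescence span divided by baseline fluorescence per well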
TLR4 MyD88 comp – blocks binding of human TLR4 to MyD88. HeLa CL3-4 TLR4/MyD88 BLA complementation, FRET ratio. inhibition, % at 8.4 µM. O00206+Q99836. 200,000 tested, 0.18% active; in the data active means inhibition above about 25%;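 further: 0% = vehicle and 100% = reference inhibitor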
NOD2 RIPK2 PPI – inhibitors of human NOD2-RIPK2 interaction | AID 624267 | O43353 | 360,000 tested, 0.38% active | CHO BLA complementation NOD2-RIPK2, CCF4 ratio | inhibition, % at 4.98 µM; in the data active means inhibition above about 21%;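 further: 0% = vehicle only and 100% = reference blocker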
GRK2 CP1 – confirmation of human GRK2 inhibitors displacing RNA aptamer; shares compounds with GRK2 inh; 2,000 tested, 4% active; bead-bound GRK2, FAM-aptamer displacement, flow cytometry; AID 504451; aptamer displacement, % at 10 µM;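 active means aptamer displacement above 40%, near three times the noise of non-fluorescent compounds, on plates passing quality checks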;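 further: negative values mostly reflect intrinsic compound fluorescence rather than true enhancement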
Aptamer quench – fluorescent aptamer quenching in GRK2 counter-screen dose response. shares compounds with GRK2 inh. Fluorescent RNA aptamer beads, flow cytometry; stronger effect = higher value. fluorescence change (kMESF span), kMESF (no concentration beside the values). 110 tested, under 10 active. AID 504521;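 active means compounds whose bead fluorescence drops by more than 37 kMESF across the dose range, marking them as dye quenchers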
FAM quench CP1 – aptamer fluorescence quenching in GRK2 counter-screen; AID 504580; shares compounds with GRK2 inh; fluorescence response (% of DMSO), % at 10 µM; Carboxyfluorescein RNA aptamer on beads, flow cytometry quenching; stronger effect = lower value; 2,000 tested, under 10 active;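 active means compounds that quench the bead-bound fluorescent RNA probe, cutting fluorescence to under half of the solvent control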;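 further: counterscreen run without GRK2 so only probe quenching by compound is measured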
GRK2 CP2 – confirmation of human GRK2 inhibitors binding RNA aptamer site; shares compounds with GRK2 inh; bead-bound GRK2, FAM-aptamer displacement, flow cytometry; inhibition of aptamer binding, % at 10 µM; 360 tested, under 10 active; AID 504782;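 active means inhibition of aptamer binding above 40%, about triple the noise seen with nonglowing compounds, on plates passing quality control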;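 further: negative values mostly come from compounds that fluoresce themselves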
FAM quench CP2 – aptamer fluorescence quenching in GRK2 counter-screen; shares compounds with GRK2 inh; carboxyfluorescein RNA aptamer beads, flow cytometry quenching; stronger effect = lower value; fluorescence response vs DMSO, % at 10 µM; 360 tested, under 10 active; AID 588494;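 active means response vs DMSO under 50%, meaning signal dropped by over half, treated as fluorescence quencher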;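 further: labelled aptamer on streptavidin beads without GRK2 as a quench counter-screen; 100% = bead fluorescence of DMSO wells and lower means quenching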
An asterisk follows results filed as active; i = inactive; . = not tested or not shown. Most compounds without a hit are left out; they make up all but 2.2% or so of the library.

SMILES | GRK2 inh | ANO1 activ | TLR9-MyD88 block | TMEM16A inh | TLR4 MyD88 comp | NOD2 RIPK2 PPI | GRK2 CP1 | FAM quench CP1 | others
C[C@@H]1CN([C@H](C)CO)S(=O)(=O)c2ccc(C#CCN(C)C)cc2O[C@@H]1CN(C)Cc1ccccc1F | . | . | 1.6 | . | . | -8.7 | . | .
N[C@@H](Cc1ccccc1)c1nnc2sc(SCc3ccccc3)nn12 | 55.0* | i | -5.1 | i | -2.6 | 4.3 | -12.8 | 127.1
Cc1cc(C(=O)N2CCN(c3ncccn3)CC2)nn1C | 2.0 | i | 0.2 | i | . | -10.1 | . | .
COc1cc(CCC(=O)Nc2nccs2)cc(OC)c1OC | 4.0 | i | -4.3 | i | . | -8.1 | -1.2 | 97.2
Oc1[nH]c2ccccc2c1N=Nc1ccc(F)cc1 | 1.0 | i | 12.2 | i | 0.0 | 5.9 | . | .
Cc1nc2cc(C(=O)N3CCc4ccccc43)ccc2n1-c1ccc(F)c(F)c1 | 93.0* | i | -7.7 | i | 7.8 | 3.0 | . | . | GRK2 CP2=-12.4;FAM quench CP2=100.0
CCOC(=O)N1CCN(C(=O)CSCC(=O)Nc2nc(-c3ccc(OC)cc3)cs2)CC1 | 1.0 | i | -3.8 | i | -9.7 | 8.1 | . | .
CN(Cc1ccccc1)C(=O)c1csc([C@@H]2C[C@H](O)[C@@H](CO)O2)n1 | . | . | . | . | . | 2.4 | . | .
Cc1ccc(S(=O)(=O)N2CCCC2C(=O)OCC(=O)Nc2ccc3c(c2)OCO3)cc1 (centres undefined) | 1.0 | i | -19.7 | i | 2.2 | 4.6 | . | .
Cc1ccc(C2CC(=O)c3cnc(N4CCN(c5ccccc5)CC4)nc3C2)cc1 (centres undefined) | 2.0 | i | -7.5 | i | -0.9 | -13.9 | . | .
Cc1cc(C(C)(C)C)cc(S(=O)(=O)NCCO)c1C | 99.0* | i | -3.8 | i | 2.8 | -18.0 | -5.0 | 100.0
Cc1sc2nc(SCC(=O)NCc3ccco3)[nH]c(=O)c2c1C | 1.0 | i | -10.9 | i | 2.1 | -8.2 | . | . | GRK2 CP2=-13.3;FAM quench CP2=102.0
O=C(/C=C/c1ccco1)OCC(=O)N1CCCCC1 | 76.0* | i | 5.0 | . | . | -12.1 | 47.6* | 92.8 | Aptamer quench=-2.7
c1ccc(CC2=NCCN2)cc1 | 32.0 | i | -5.2 | i | 1.7 | -14.8 | . | .
Cc1ccc(OCC(O)Cn2c(NCCc3ccccc3)nc3c2c(=O)[nH]c(=O)n3C)cc1 (centres undefined) | 1.0 | i | 0.3 | i | 2.4 | -6.0 | . | .
Cc1ccc(C2Nc3ccccc3NC3=C2C(=O)CC(C)(C)C3)c(O)c1 (centres undefined) | 0.0 | i | -0.8 | i | . | -0.2 | . | .
COCCOC(=O)N1CCCCC1c1cc(C(=O)Nc2cccc3c2CCCC3)no1 (centres undefined) | . | . | . | . | . | -2.5 | . | .
COc1ccccc1N1CCN(C(=O)c2ccc(S(=O)(=O)N3CCCCCC3)cc2)CC1 | 1.0 | i | -3.0 | i | 8.9 | 4.5 | -1.9 | 97.1
COc1cccc(-n2c(SCC(=O)O)nnc2-c2cccnc2)c1 | 62.0* | i | 9.9 | i | -9.3 | -3.5 | 4.8 | 101.8
COc1ccc(C)cc1N(CC(N)=O)S(=O)(=O)c1ccc(C)cc1 | 0.0 | i | -0.1 | i | -0.5 | -4.9 | . | .
COc1ccc(NC(=O)Cc2ccc(Cl)cc2)cc1NC(=O)c1ccco1 | 70.0* | i | -4.3 | i | -6.7 | 1.3 | -7.1 | 94.9
O=C(CCCCCN1C(=O)[C@@H]2Cc3ccccc3CN2C1=O)Nc1ccccc1F | 3.0 | i | -1.4 | i | . | -14.4 | -0.9 | 96.3
Cc1ccc(N2C(=O)N(CC(=O)Nc3ccc(F)c(F)c3)C(=O)C2C)cc1 (centres undefined) | 100.0* | i | -6.3 | i | . | -5.0 | 2.6 | 98.0
CN(CC(=O)Nc1ccccc1Cl)C(=O)Cn1cc(C(F)(F)F)ccc1=O | 65.0* | i | -1.2 | . | . | -5.6 | 0.3 | 96.1
O=C(Nc1ccc(F)cc1)C(c1cc2ccccc2o1)N1CCN(CC(=O)N2CCCC2)CC1 (centres undefined) | . | . | . | . | . | -3.8 | . | .
SMILES | GRK2 inh | ANO1 activ | TLR9-MyD88 block | TMEM16A inh | TLR4 MyD88 comp | NOD2 RIPK2 PPI | GRK2 CP1 | FAM quench CP1 | others
Cc1ccc(C(=O)CCS(=O)(=O)c2ccc(Br)cc2)cc1 | 0.0 | i | 5.6 | i | . | 2.9 | . | .
COc1ccc(CCNC(=O)C(=O)NCC2OCCN2S(=O)(=O)c2cc(F)ccc2F)cc1OC (centres undefined) | 78.0* | i | 1.3 | i | . | -4.0 | -2.9 | 99.4
COc1ccc(OCCOCCN2CCOCC2)cc1 | 56.0* | i | -1.1 | i | -1.5 | -4.6 | 0.7 | 98.7
C=C(C)C(=O)Nc1cccc(C2=NOC3(C2)C[C@H](C(N)=O)N(C(=O)/C=C/C)C3)c1 (some centres undefined) | 70.0* | i | 2.5 | i | . | -12.2 | 50.0* | 87.7 | Aptamer quench=-1.4
O=C(Nc1nccs1)C(c1ccccc1)N1CCCCC1 (centres undefined) | 61.0* | i | -7.8 | i | -9.0 | 3.8 | -4.6 | 98.4
O=C(CCSCCC(=O)N1CCCC1)N1CCCC1 | 45.0* | i | 2.1 | i | 0.9 | 3.5 | -3.6 | 95.6
Cc1cc(OCc2nc(-c3ccncc3)no2)cc(C)c1Cl | 47.0* | i | 2.1 | i | -6.1 | -6.0 | -1.1 | 99.8
Cc1cccnc1NC(=O)CNC(=O)COc1ccccc1 | 1.0 | i | -3.9 | i | . | 1.2 | . | .
CCC1CCC2(CC1)NC(=O)N(CC(=O)Nc1ccc(OC)c(Cl)c1)C2=O (centres undefined) | 0.0 | i | -3.9 | . | . | -4.6 | . | .
COc1cc(CNCc2cccs2)ccc1OCc1ccccc1 | 30.0 | i | -0.2 | i | 4.9 | -3.2 | -2.0 | 103.2
CCOC(=O)c1cc2c(ccn2-c2ccc(F)cc2)n1CC(=O)NC(C)(C)C | 0.0 | . | . | i | 7.2 | . | . | .
O=S1(=O)CC(N2CC=CC2)CN1Cc1cn(Cc2cccc(C(F)(F)F)c2)nn1 (centres undefined) | . | . | . | . | . | -12.2 | . | .
CC[C@@H](C)[C@H](NC(=O)Cc1c(C)c2c(cc(C)c3c(C)coc32)oc1=O)C(=O)O | 0.0 | i | 8.3 | i | . | -1.5 | . | .
CCOc1ccc(C(=O)c2nc3c(n2O)CCCC3)cc1 | 25.0 | i | -8.1 | i | -2.6 | -8.8 | -1.3 | 104.0
